Results from PubChem BioAssay AID1159580 (chemical genetic matrix, 2015).
Among all 5,500 compounds or so, about 2,000 (36%) were called active. Not shown: some 18% with an inconclusive outcome. The list shows a part of the results. A number with no mark means an inactive call. Rule as the data show it: active = normalized growth mostly below about 0.91 (no sharp cut-off); inconclusive = no clear call, values can overlap the other calls; inactive = mostly above about 0.92.

Assay: chemical genetic growth profiling, strain panel (AID 1159580);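 also: tested at 20 µM; growth read once vehicle control cultures reached saturation at 30 °C; 1 = growth at the plate median or of vehicle wells; lower values mean less growth of the strain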
Settings: growth OD

With `C[C@H](CCC(=O)O)[C@H]1CCC2C3C(CC[C@@]21C)[C@@]1(C)CC[C@@H](O)C[C@H]1C[C@@H]3O` (stereo partly specified) the normalized growth (S. cerevisiae deletion strains, locus YKL009W, strain mrt4, hits give low values) was 0.807 (active), the normalized growth (S. cerevisiae deletion strains, locus YKL068W, hits give low values) was 0.989 and the normalized growth (S. cerevisiae deletion strains, locus YKL085W, strain MDH1 (second series), hits give low values) was 0.953. It also gave a normalized growth (S. cerevisiae deletion strains, locus YKL085W, strain MDH1, hits give low values) of 0.953, a normalized growth (S. cerevisiae deletion strains, locus YKL160W, strain elf1, hits give low values) of 0.977 and a normalized growth (S. cerevisiae deletion strains, locus YKL190W, strain CNB1, hits give low values) of 0.99. For the same compound, the normalized growth (S. cerevisiae deletion strains, locus YKR001C, strain vps1, hits give low values) was 0.963, the normalized growth (S. cerevisiae deletion strains, locus YKR026C, strain gcn3, hits give low values) was 0.997 and the normalized growth (S. cerevisiae deletion strains, locus YKR091W, strain srl3, hits give low values) was 0.99. The normalized growth (S. cerevisiae deletion strains, locus YLL001W, strain dnm1, hits give low values) was 0.953, the normalized growth (S. cerevisiae deletion strains, locus YLL026W, hits give low values) was 0.987 and the normalized growth (S. cerevisiae deletion strains, locus YLL041C, strain sdh2, hits give low values) was 1. The normalized growth (S. cerevisiae deletion strains, locus YLR027C, strain aat2, hits give low values) was 0.983, the normalized growth (S. cerevisiae deletion strains, locus YLR039C, strain RIC1, hits give low values) was 0.828 and the normalized growth (S. cerevisiae deletion strains, locus YLR058C, strain SHM2, hits give low values) was 0.984. It also gave a normalized growth (S. cerevisiae deletion strains, locus YLR102C, strain apc9, hits give low values) of 0.972, a normalized growth (S. cerevisiae deletion strains, locus YLR113W, strain HOG1, hits give low values) of 0.937 and a normalized growth (S. cerevisiae deletion strains, locus YLR221C, strain rsa3, hits give low values) of 1.05. For the same compound, the normalized growth (S. cerevisiae deletion strains, locus YLR258W, strain gsy2, hits give low values) was 1.02, the normalized growth (S. cerevisiae deletion strains, locus YLR262C, strain YPT6 (second series), hits give low values) was 0.795 (active) and the normalized growth (S. cerevisiae deletion strains, locus YLR262C, strain YPT6, hits give low values) was 0.776. It also gave a normalized growth (S. cerevisiae deletion strains, locus YLR268W, strain sec22, hits give low values) of 0.929, a normalized growth (S. cerevisiae deletion strains, locus YLR320W, strain mms22, hits give low values) of 1.03 and a normalized growth (S. cerevisiae deletion strains, locus YLR330W, strain CHS5, hits give low values) of 0.996. It also gave a normalized growth (S. cerevisiae deletion strains, locus YLR342W, strain FKS1 (second series), hits give low values) of 0.965, a normalized growth (S. cerevisiae deletion strains, locus YLR342W, strain FKS1, hits give low values) of 0.946 and a normalized growth (S. cerevisiae deletion strains, locus YLR357W, strain rsc2, hits give low values) of 1.06. For the same compound, the normalized growth (S. cerevisiae deletion strains, locus YLR370C, strain arc18, hits give low values) was 0.964, the normalized growth (S. cerevisiae deletion strains, locus YLR371W, strain rom2, hits give low values) was 0.987 and the normalized growth (S. cerevisiae deletion strains, locus YLR384C, strain iki3, hits give low values) was 0.967. It also gave a normalized growth (S. cerevisiae deletion strains, locus YLR418C, strain cdc73, hits give low values) of 0.965, a normalized growth (S. cerevisiae deletion strains, locus YML016C, strain PPZ1, hits give low values) of 0.978 and a normalized growth (S. cerevisiae deletion strains, locus YML032C, strain rad52, hits give low values) of 0.95. The normalized growth (S. cerevisiae deletion strains, locus YML120C, strain ndi1, hits give low values) was 0.962, the normalized growth (S. cerevisiae deletion strains, locus YML124C, strain tub3, hits give low values) was 0.986 and the normalized growth (S. cerevisiae deletion strains, locus YMR058W, strain fet3, hits give low values) was 0.997. For the same compound, the normalized growth (S. cerevisiae deletion strains, locus YMR078C, strain ctf18, hits give low values) was 0.972, the normalized growth (S. cerevisiae deletion strains, locus YMR125W, strain sto1, hits give low values) was 1.03 and the normalized growth (S. cerevisiae deletion strains, locus YMR129W, hits give low values) was 0.988. It also gave a normalized growth (S. cerevisiae deletion strains, locus YMR205C, strain PFK2, hits give low values) of 0.985, a normalized growth (S. cerevisiae deletion strains, locus YMR223W, strain ubp8, hits give low values) of 1 and a normalized growth (S. cerevisiae deletion strains, locus YMR231W, strain pep5, hits give low values) of 0.959. The normalized growth (S. cerevisiae deletion strains, locus YMR263W, strain SAP30, hits give low values) was 1, the normalized growth (S. cerevisiae deletion strains, locus YMR307W, strain GAS1, hits give low values) was 0.88 and the normalized growth (S. cerevisiae deletion strains, locus YNL067W, strain RPL9B, hits give low values) was 0.972. For the same compound, the normalized growth (S. cerevisiae deletion strains, locus YNL071W, strain lat1, hits give low values) was 1.01, the normalized growth (S. cerevisiae deletion strains, locus YNL128W, strain TEP1, hits give low values) was 0.99 and the normalized growth (S. cerevisiae deletion strains, locus YNL153C, strain GIM3, hits give low values) was 1. It also gave a normalized growth (S. cerevisiae deletion strains, locus YNL183C, strain NPR1, hits give low values) of 0.921, a normalized growth (S. cerevisiae deletion strains, locus YNL209W, strain ssb2, hits give low values) of 1.01 and a normalized growth (S. cerevisiae deletion strains, locus YNL233W, strain BNI4, hits give low values) of 1.02. It also gave a normalized growth (S. cerevisiae deletion strains, locus YNL248C, strain rpa49, hits give low values) of 1.02, a normalized growth (S. cerevisiae deletion strains, locus YNL250W, strain rad50, hits give low values) of 0.978 and a normalized growth (S. cerevisiae deletion strains, locus YNL271C, strain bni1, hits give low values) of 0.956. It also gave a normalized growth (S. cerevisiae deletion strains, locus YNL298W, strain CLA4, hits give low values) of 0.937, a normalized growth (S. cerevisiae deletion strains, locus YNL307C, strain MCK1, hits give low values) of 0.979 and a normalized growth (S. cerevisiae deletion strains, locus YNL322C, strain KRE1 (second series), hits give low values) of 0.981. It also gave a normalized growth (S. cerevisiae deletion strains, locus YNL322C, strain KRE1, hits give low values) of 0.993, a normalized growth (S. cerevisiae deletion strains, locus YNR049C, strain mso1, hits give low values) of 0.993 and a normalized growth (S. cerevisiae deletion strains, locus YNR052C, strain pop2, hits give low values) of 0.971. It also gave a normalized growth (S. cerevisiae deletion strains, locus YOL006C, strain TOP1, hits give low values) of 0.931, a normalized growth (S. cerevisiae deletion strains, locus YOL012C, strain htz1) of 0.86 and a normalized growth (S. cerevisiae deletion strains, locus YOL147C, strain pex11, hits give low values) of 0.983. For the same compound, the normalized growth (S. cerevisiae deletion strains, locus YOR001W, strain rrp6, hits give low values) was 0.947, the normalized growth (S. cerevisiae deletion strains, locus YOR061W, strain CKA2, hits give low values) was 0.977 and the normalized growth (S. cerevisiae deletion strains, locus YOR069W, strain VPS5, hits give low values) was 0.989. For the same compound, the normalized growth (S. cerevisiae deletion strains, locus YOR070C, strain gyp1, hits give low values) was 1, the normalized growth (S. cerevisiae deletion strains, locus YOR080W, strain dia2, hits give low values) was 0.972 and the normalized growth (S. cerevisiae deletion strains, locus YOR083W, strain WHI5, hits give low values) was 0.969. The normalized growth (S. cerevisiae deletion strains, locus YOR106W, strain vam3, hits give low values) was 0.951, the normalized growth (S. cerevisiae deletion strains, locus YOR136W, strain idh2, hits give low values) was 1 and the normalized growth (S. cerevisiae deletion strains, locus YOR144C, strain elg1, hits give low values) was 0.984. It also gave a normalized growth (S. cerevisiae deletion strains, locus YOR184W, strain ser1, hits give low values) of 0.921, a normalized growth (S. cerevisiae deletion strains, locus YOR231W, strain MKK1, hits give low values) of 0.952 and a normalized growth (S. cerevisiae deletion strains, locus YOR265W, strain rbl2, hits give low values) of 0.99. The normalized growth (S. cerevisiae deletion strains, locus YOR270C, strain vph1, hits give low values) was 0.945, the normalized growth (S. cerevisiae deletion strains, locus YOR290C, strain snf2, hits give low values) was 1.03 and the normalized growth (S. cerevisiae deletion strains, locus YOR316C, strain cot1, hits give low values) was 0.982. The normalized growth (S. cerevisiae deletion strains, locus YPL051W, strain arl3, hits give low values) was 1, the normalized growth (S. cerevisiae deletion strains, locus YPL055C, strain LGE1, hits give low values) was 1.01 and the normalized growth (S. cerevisiae deletion strains, locus YPL078C, strain atp4, hits give low values) was 0.931. For the same compound, the normalized growth (S. cerevisiae deletion strains, locus YPL106C, strain sse1, hits give low values) was 0.993, the normalized growth (S. cerevisiae deletion strains, locus YPL240C, strain hsp82, hits give low values) was 1.01 and the normalized growth (S. cerevisiae deletion strains, locus YPL241C, strain CIN2, hits give low values) was 0.993. It also gave a normalized growth (S. cerevisiae deletion strains, locus YPL256C, strain CLN2, hits give low values) of 0.936, a normalized growth (S. cerevisiae deletion strains, locus YPR119W, strain clb2, hits give low values) of 0.977 and a normalized growth (S. cerevisiae deletion strains, locus YPR141C, strain kar3, hits give low values) of 0.97. For the same compound, the normalized growth (S. cerevisiae deletion strains, locus YPR163C, strain tif3, hits give low values) was 0.981, the normalized growth (S. cerevisiae deletion strains, locus YPR167C, strain met16, hits give low values) was 0.987 and the normalized growth (S. cerevisiae deletion strains, strain wtn01, hits give low values) was 0.971. It also gave a normalized growth (S. cerevisiae strains, strain wild type, hits give low values) of 0.994.
